The record followed here is PubChem BioAssay AID2501 (Southern Research Specialized Biocontainment Screening …, 2010).

Values joined by “and” are separate entries in the source; they are usually repeats but may differ in a detail not shown here. Equal entries are not always repeated. In all, about 2,200 compounds went through this assay and about 1,200 (55%) were called active. The set was probably picked from earlier hits. This is one part of the list. A number with no mark means an inactive call. No cut-off is given here; in the data, nearly all actives have IC50 up to about 92 µM.

This assay can be described thus: counter assay for TAg ATPase ADP read-out – biochemical, ADP-Hunter, fluorescence, counter-screen (AID 2501).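 For inhibition: 0% = enzyme with vehicle and 100% = reference inhibitor wells; higher means more inhibition.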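 Note: purified T antigen ATPase.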 The settings on record: series mostly up to 100 µM; inhibition: at the top concentration.
As for `CC/C(=N\NC(=O)CCC(=O)NCc1ccccc1)c1ccc(O)cc1`, the IC50 is 9.43 µM (active). Take `O=C(c1nnsc1S(=O)c1ccc(Cl)cc1)N1CCOCC1` (stereo not drawn): the “inhibition” value is -15.7%.

With `COc1ccc(C(=O)Nc2ccc(O)c3ccccc23)cc1`, the IC50 is 13.1 µM (active). Take `COc1ccc(CCNC(=O)CSc2nncs2)cc1`: the “inhibition” value is -4.58%.

`Cc1c(NC(=O)CCC2CCCCC2)cc(C(=O)N2CCOCC2)cc1[N+](=O)[O-]`: the “inhibition” value was -18.6%. With `c1nc2sc3c(c2c2nnnn12)CCC3`, the “inhibition” value is 19.6%. Still for that read-out and setting: to `COc1ccc(-n2c(=S)[nH]c3cc(C(=O)NCc4ccco4)ccc3c2=O)c(OC)c1` belongs 19.3%. As for `Cc1c(CCO)c(=O)n(C)n1C(=O)c1ccc(Cl)cc1`, the “inhibition” value is 11.2%.

Take `Cc1ccccc1/C=C/C(=O)c1ccc([N+](=O)[O-])o1`: the “inhibition” value is -26.8%. Take `CCN(CC(=O)NC(C)C)C(=O)Cc1ccc(C)c(C)c1`: the “inhibition” value is 8.8%. Take `O=C(Cn1cnc2c(nnn2Cc2ccccc2)c1=O)Nc1ccc2c(c1)OCCO2`: the “inhibition” value was -28.1%.

As for `Cc1ccc(CN2CCN(Cc3cn[nH]c3-c3cccc(F)c3)CC2CCO)o1` (stereo not drawn), the “inhibition” value is 6.69%.

On to `O=C(NCC1CCCO1)c1ccc2c(c1)N(Cc1ccc(F)cc1)CCS2` (stereo not drawn), for which the “inhibition” value is 26.3%.

With `Cc1cc(/C=C2\SC(=S)NC2=O)c(C)n1-c1cccc(O)c1`, the “inhibition” value is 6.67%. As for `O=C(/C=C/c1ccc(O)c(O)c1)O[C@@H]1C[C@](O)(C(=O)O)C[C@@H](O)[C@H]1O`, the IC50 is 4.26 µM (active) and 8.41 µM (active). `Cc1cc(OCC(=O)N(C)c2ccccc2)cc2c1C(=O)CC(C)(C)O2`: the “inhibition” value is -23.8%. For `O=C(NC(=S)N1CCN(c2ccc(O)cc2)CC1)c1cccs1`, the IC50 is 5.56 µM (active). In the case of `COc1cc(N2C(=O)C=CC2=O)c(OC)cc1Cl`, the “inhibition” value is -17.9%.

Turning to `Cc1cc(C)c(S(=O)(=O)c2ccccc2Cl)c(Cl)n1`, the “inhibition” value is 3.15%. Take `CN(C)/C=C(\C#N)C(=O)Nc1ccc(O)cc1F`: the IC50 is 10.3 µM (active). As to `CC(O)CCc1ccc(O)cc1` (stereo not drawn), the IC50 is 8.46 µM (active).

Take `O=C(NC(=S)Nc1ccc(O)cc1)c1cncc(Br)c1`: the IC50 was 3.94 µM (active). As to `NNC(=O)C(=O)Nc1ccc(O)cc1`, the IC50 was 5.13 µM (active). For `O=c1oc2c3c4c(cc2s1)CCCN4CCC3`, the “inhibition” value is 17.1%. As to `COc1ccc(NCC(O)Cn2cnc3c2c(=O)n(C)c(=O)n3C)cc1` (stereo not drawn), the IC50 is 6.13 µM (active). As to `O=[N+]([O-])c1cc(Cc2ccccc2)cc(C=Nc2ccc(N3CCOCC3)cc2)c1O`, the IC50 was 3.16 µM (active). Turning to `COc1ccc(N2CSC3=C(C#N)C(c4ccc(OC)c(OC)c4)CC(=O)N3C2)c(OC)c1` (stereo not drawn), the IC50 was 24.8 µM (active). Same read-out and setting: in the case of `O=C1/C(=C\c2ccc(O)c(O)c2)N=C2CCCCCN12` it was 4.83 µM (active).

`O=C(OCn1nnc2ccccc2c1=O)c1ccc(O)cc1`: the “inhibition” value was -20.6%. As for `O=C(C1CCCN(S(=O)(=O)c2cccc3nonc23)C1)N1CCN(c2ccccc2)CC1` (stereo not drawn), the “inhibition” value was 9.89%.

As for `O=c1[nH]c2ccc(NCc3ccc(F)cc3)cc2[nH]1`, the IC50 is 5.43 µM (active). The same measure, in the same setting: to `O=C(CN1CCN(S(=O)(=O)c2ccc(F)cc2)CC1)c1ccc(O)c(O)c1` belongs 7.5 µM (active). Regarding `Nc1c(/C=C2/C=CC(=O)C(O)=C2)c(=O)nc2sc(CC(=O)N3CCCC3)nn12`, the IC50 was 8.26 µM (active).

In the case of `CCCc1cc(C(=O)N2CCCC(C(=O)c3cccc4ccccc34)C2)n(C)n1` (stereo not drawn), the “inhibition” value is 15.6%. Take `COc1cc(/C=N\NC(=O)CC(=O)NCCc2ccccc2)ccc1O`: the IC50 is 3.22 µM (active).

For `Cc1ccc(CNC(=O)C2CC(c3ccccc3[N+](=O)[O-])=NO2)cc1` (stereo not drawn), the “inhibition” value is 4.09%. The same measure, in the same setting: in the case of `CC(C)N1CC(C(=O)O)CC1=O` (stereo not drawn) it was -23.5%. Consider `CC(=O)Oc1c(/C=C(\C#N)C(N)=O)[nH]c2ccccc12`, for which the IC50 is 27.2 µM (active). The same measure, in the same setting: in the case of `C/C(=C/c1oc2ccc(O)cc2c1[N+](=O)[O-])N(C)C` it was 5.75 µM (active).

In the case of `Cc1c(Br)c(=O)oc2c(Br)c(O)c(O)cc12`, the half-maximal inhibitory concentration (IC50) is 25.2 µM (active). In the case of `CSc1nnc(-c2ccco2)c(-c2ccco2)n1`, the “inhibition” value is -17.9%. Take `COc1cc([N+](=O)[O-])ccc1NC(=O)Oc1ccc(NC(C)=O)cc1`: the IC50 is 4.33 µM (active). Consider `CN(C)c1ccc(NC(=O)CN2CCN(c3ccc(F)cc3)CC2)cc1`, for which the half-maximal inhibitory concentration (IC50) is 2.66 µM (active).

For `COc1ccc(Nc2ccc(OC)cc2)cc1`, the concentration for half-maximal inhibition (IC50) is 11.3 µM (active).

On to `O=C1/C(=N/n2cnnc2)c2ccccc2N1Cc1ccccc1`, for which the “inhibition” value is 2.34%.

For the molecule `Cc1ccccc1NC(=O)CSc1nnc(-c2ccco2)c(-c2ccco2)n1`, the “inhibition” value is 9.02%. On the same count and under the same terms, to `COc1ccccc1N1C(=O)C=C(Sc2nc(C)cc(C)n2)C1=O` belongs 10.2%. On to `NC(=O)/C(=C/c1ccco1)C(N)=S`, for which the “inhibition” value is 23.5%. Same read-out and setting: to `COc1ccc(C2CC(=O)C(C(c3ccc(O)cc3)C3C(=O)CC(c4ccc(OC)cc4)CC3=O)C(=O)C2)cc1` (stereo not drawn) belongs 1.91%; to `Cc1cc2ccccc2n1CCNC(=O)COc1ccc2ccccc2c1`, -19.9%. For the molecule `CCOc1ccccc1NC(=S)N1CCN(c2ccc(O)cc2)CC1`, the IC50 was 6.75 µM (active). On to `O=C1NC(=Nc2ccc(O)cc2)S/C1=C\C=C\c1ccco1`, for which the IC50 is 3.48 µM (active). With `CC(C)CCn1c(=O)c2ccccc2n2c(=S)[nH]nc12`, the IC50 was 10.9 µM (active).
